Experimental data as given in PubChem BioAssay AID488890 (Southern Research Specialized Biocontainment Screening …, 2010).
Hit rate of the full screen: of about 320,000 compounds, about 1,300 (0.41%) were called active. Another 3% or so got no clear call; they are omitted. The rule behind the calls is not given here. A selection follows. Entries with a potency or affinity are not part of this list.

Assay: growth inhibition of non-replicating M. tuberculosis (AID 488890);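 note: plate controls were DMSO cells for no effect and high antibiotic wells for full effect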
Conditions: Mycobacterium tuberculosis non-replicating, at 25 µM, stronger effect = higher value
Compound `N#Cc1ccc(C23CC4(C2)[C@H](CN(Cc2ccc(C(F)(F)F)cc2)[C@@H]4c2ccccc2)C3c2ccccc2)cc1` (stereo not given in full) has an inhibition of 19.2%.
`Cc1cc(C)c(NC(=S)N2CCN(c3ccc([N+](=O)[O-])cn3)CC2)cc1C` showed an inhibition of -3%.
`OC/C(Br)=C(\Br)CO` gave an inhibition of -3.52%.
`COc1ccc(OC)c(NC(=O)C2COc3ccccc3O2)c1` (stereo not given) showed an inhibition of 30.6%.
Work on `CC(C)(C)NC(=O)c1ccc(NC(=O)C2COc3ccccc3O2)cc1` (stereo not given) yielded an inhibition of 45.9%.
`NC(=O)c1ccc(NC(=O)C2COc3ccccc3O2)cc1` (stereo not given) showed an inhibition of 1.12%.
Compound `COc1ccc(CNC(=O)C2COc3ccccc3O2)cc1` (stereo not given) has an inhibition of 72.5%.
With `CCOC(=O)CN1C(=O)N[C@@H](c2ccccc2)C(C(=O)OC)=C1C` the inhibition was -18.9%.
Work on `COCc1ccc(C(=O)N2CCCC(N3CCN(c4ccccc4C)CC3)C2)s1` (stereo not given) yielded an inhibition of 20.7%.
Compound `O=C1C2C3C=CC(C3)C2C(=O)N1CC1CCCO1` (stereo not given) has an inhibition of -0.04%.
For `NC(=O)CCn1c(C(=O)c2cc(Cl)c(N)c(Cl)c2)c2ccccc2[n+]1[O-]`, the inhibition was 7%.
Compound `O=C(Nc1cccnc1)C1OCCc2ccccc21` (stereo not given) has an inhibition of -3.68%.
`COCCn1c(SCC(=O)Nc2ccc(S(=O)(=O)N(C)C)cc2)nc2ccccc21` showed an inhibition of 0.14%.
`COc1cccc(NC(=O)CCC2CCN(C(=O)C3CC=CCC3)CC2)c1` (stereo not given) showed an inhibition of 6.11%.
`Cc1nc(-c2cccc(S(=O)(=O)N3CCCCC3)c2)cs1` gave an inhibition of 3.4%.
With `COc1ccccc1NC(=O)c1cc(-c2cc(OC)c(OC)c(OC)c2)nc2ccccc12` the inhibition was 1.97%.
`C/C(=C\C(=O)c1ccc(Br)cc1)NCc1ccccc1` gave an inhibition of 52.8%.
Work on `COc1ccc(N/C(C)=C/C(=O)c2ccccc2)cc1` yielded an inhibition of 57.9%.
With `C/C(=C\C(=O)c1ccc(Br)cc1)NNC(=O)c1ccc(O)cc1` the inhibition was 67.2%.
Compound `COc1ccc(/C(O)=C/C(=O)C(=O)NNC(=O)c2ccccc2)cc1` has an inhibition of 22.9%.
For `CCOc1ccc(N2CC(C(=O)NCCCc3ccccc3)CC2=O)cc1` (stereo not given), the inhibition was 24.1%.
Work on `Cc1cccc(NC(=O)Cn2cnc3sc(C)c(S(=O)(=O)N4CCC(C)CC4)c3c2=O)n1` yielded an inhibition of 7.28%.
In the case of `CCN1CCN(c2ccc(S(=O)(=O)N3CCOCC3)cc2NC(=O)c2sccc2C)CC1`, the inhibition is reported as -12.4%.
`CC(=O)c1ccc(N2CCN(S(=O)(=O)c3cccc4nonc34)CC2)cc1` showed an inhibition of 10.4%.
`O=C(O)CSc1ccccn1` gave an inhibition of -10.9%.
`O=C(O)CCSc1ccccn1` gave an inhibition of -2.61%.
Work on `O=C(c1ccccc1)c1nnc(-c2ccncc2)o1` yielded an inhibition of 49.9%.
Work on `O=C(c1nnc(-c2ccncc2)o1)c1ccccc1Cl` yielded an inhibition of 72.4%.
With `O=C(c1cccc(F)c1)N1CCC2(CC1)NCCc1[nH]cnc12` the inhibition was -6.44%.
For `CN(CC(O)COCc1cccs1)C1CCCCC1` (stereo not given), the inhibition was 4.88%.
`O=C(O)c1cc(-c2ccccc2)nc2ccccc12` gave an inhibition of -4.94%.
`c1ccc(-c2cc3c(ccc4nonc43)nn2)cc1` gave an inhibition of 21%.
With `Cc1ccc(NC(=O)CC(C)N2CCCC2)cc1` (stereo not given) the inhibition was -3.18%.
For `CC(NCC(O)COCc1ccc(Cl)cc1)c1ccccc1` (stereo not given), the inhibition was 78.5%.
For `NCC(O)COCCC12CC3CC(CC(C3)C1)C2` (stereo not given), the inhibition was 8.67%.
`O=C(Nc1nnc(C(F)(F)F)s1)c1cccnc1` gave an inhibition of 27.8%.
`Cc1nnc(NC(=O)c2ccccc2NC(=O)c2ccccc2)s1` showed an inhibition of 33.7%.
For `Cc1cc(-c2n[nH]c(=S)n2-c2ccccc2C)cs1`, the inhibition was -13.2%.
With `COc1ccccc1NC(=O)COC(=O)/C=C/c1ccccc1[N+](=O)[O-]` the inhibition was 65.2%.
Compound `COC(=O)COc1ccc(/C=C2/NC(=O)N(CC(=O)OC)C2=O)cc1` has an inhibition of 9.12%.
In the case of `CCN1C(=O)/C(=C/c2ccc(N3CCCC3)cc2)NC1=S`, the inhibition is reported as 52.1%.
In the case of `Cc1cc(C)n(-c2ccc(C(=O)Nc3cccc(S(=O)(=O)N4CCCC4)c3)cc2)n1`, the inhibition is reported as -4.31%.
For `C=CCn1c(SCC(=O)Nc2cc(C)cc(C)c2)nnc1-c1cnccn1`, the inhibition was -3.18%.
With `CC[n+]1c(/C=C/Nc2ccccc2)oc2ccccc21` the inhibition was 67.7%.
`CC[n+]1c(/C=C/Nc2ccccc2)oc2ccc(OC)cc21` showed an inhibition of 35.5%.
`Cc1cc(=O)oc2c3c(cc(OCC(=O)NCc4cccnc4)c12)OC(C)(C)CC3` gave an inhibition of 7.63%.
`CC(=O)OCCc1c2ccccc2c(CCCN(C)C)c2ccccc12` gave an inhibition of 41.4%.
Work on `Cc1onc(-c2c(Cl)cccc2Cl)c1COC(=O)c1ccc(Cl)cc1` yielded an inhibition of 16.1%.
`Cc1onc(-c2c(Cl)cccc2Cl)c1C(=O)OCC(=O)c1ccccc1` gave an inhibition of 15.6%.
`COc1c(F)c(F)cc2c(=O)c(C(=O)O)cn(C3CC3)c12` showed an inhibition of 4.5%.
`CCOC(=O)c1cn(C2CC2)c2c(F)c(F)c(F)cc2c1=O` gave an inhibition of -13%.
With `Cc1c(-n2cc(C(=O)O)c(=O)c3cc(F)c(N4CCCC(O)C4)c(F)c32)c(=O)n(-c2ccccc2)n1C` (stereo not given) the inhibition was 0.14%.
`CC1CCc2cc(F)cc3c(=O)c(C(=O)O)cn1c23` (stereo not given) showed an inhibition of 35.4%.
For `C=CCN(CC=C)C(=O)COC(=O)c1ccc(Sc2ncn[nH]2)c([N+](=O)[O-])c1`, the inhibition was 43.1%.
In the case of `Cc1ccc(-c2ccc(SCC(=O)N3CCc4ccccc43)nn2)cc1`, the inhibition is reported as -0.83%.
Compound `Cc1cc(NC2CCCC2)n2ncc(-c3ccccc3)c2n1` has an inhibition of 36.8%.
`Cc1cc(NCc2ccccc2)n2ncc(-c3ccccc3)c2n1` showed an inhibition of 14.7%.
For `Cc1nn2c(NCCCn3ccnc3)cc(C(C)C)nc2c1-c1ccccc1`, the inhibition was 75.8%.
In the case of `CC(=O)Nc1ccc(Nc2cc(C(C)C)nc3c(-c4ccccc4)c(C)nn23)cc1`, the inhibition is reported as 5.77%.
In the case of `CCCc1cc(N2CCN(c3ccccn3)CC2)n2nc(C)c(-c3ccccc3)c2n1`, the inhibition is reported as 2.63%.
`Cc1cc(NCCCn2ccnc2)n2nc(C)c(-c3ccc(Cl)cc3)c2n1` gave an inhibition of -1.28%.
In the case of `CCCc1cc(N2CCCC2)n2nc(C)c(-c3ccccc3)c2n1`, the inhibition is reported as 43.4%.
`CC(=O)Nc1ccc(Nc2cc(C)nc3c(-c4ccc(Cl)cc4)c(C)nn23)cc1` gave an inhibition of 2.43%.
With `Nc1cc(N2CCNCC2)c([N+](=O)[O-])cc1Cl` the inhibition was 6.14%.
Work on `Cc1ccc(CNC(=O)C2CCCN(C(=O)N(C)C)C2)cc1` (stereo not given) yielded an inhibition of -2.88%.
`C=CCN1C(=O)c2ccc(C(=O)OCC(=O)Nc3ccccc3OC)cc2C1=O` showed an inhibition of -2.33%.
Compound `CC(=O)c1cc(CN2CCN(Cc3ccccc3)C(CCO)C2)cs1` (stereo not given) has an inhibition of 1.86%.
For `Cc1cc(C(=O)N(C)CC(=O)Nc2ccc(Cl)c(C(F)(F)F)c2)no1`, the inhibition was 6.97%.
Work on `Cc1c(NC(=O)COC(=O)Cn2cc(C(F)(F)F)ccc2=O)cccc1[N+](=O)[O-]` yielded an inhibition of -1.08%.
`Cc1cc(C)n2nc(SCC(=O)N(Cc3ccccc3)C3CCS(=O)(=O)C3)nc2n1` (stereo not given) showed an inhibition of -1.73%.
With `Cc1cc(Nc2ccccc2)n2nc(C)c(-c3ccccc3)c2n1` the inhibition was 15.2%.
Compound `Cc1cc(NCCC(C)C)n2nc(C)c(-c3ccccc3)c2n1` has an inhibition of 49.1%.
Work on `O=C(CCc1ccccc1)NNC(=O)c1cc(Cl)ccc1O` yielded an inhibition of -5.64%.
`COc1ccc(C(=O)CC(=O)c2ccccc2O)cc1OC` gave an inhibition of 22.7%.
Work on `O=C(CC(=O)c1ccccc1)Nc1ccc(Cl)cc1` yielded an inhibition of 51.8%.
Work on `Cc1ccc(O)c(C(=O)CC(=O)c2cccc(F)c2)c1` yielded an inhibition of -5.71%.
`C/C(=N\NC(=O)CNc1cccc(Cl)c1C)C1CC1` gave an inhibition of 2.17%.
Work on `CC(=O)Nc1ccc(C(=O)N2CCN(S(=O)(=O)c3ccc4c(c3)OCCCO4)CC2)cc1` yielded an inhibition of -1.17%.
With `Cc1sc(NC(=O)C2=COCCO2)nc1-c1ccc(Cl)cc1` the inhibition was 3.57%.
Compound `c1ccc(CN2CCN(c3cnc4ccccc4n3)CC2)cc1` has an inhibition of 3.95%.
For `COc1cc(OC)cc(C(=O)NC(=S)NNC(=O)[C@H]2C[C@@H]2c2ccccc2)c1`, the inhibition was 78.5%.
With `COc1cc(C(=O)NC(=S)NNC(=O)[C@H]2C[C@@H]2c2ccccc2)cc(OC)c1OC` the inhibition was 62.4%.
In the case of `CC(=O)NCCc1nc2cc(NS(=O)(=O)c3ccc(Cl)cc3)ccc2n1C`, the inhibition is reported as -19.6%.
With `COCCCN(CC(=O)Nc1ccc(F)cc1)S(=O)(=O)c1cccs1` the inhibition was 5.35%.
`NNC(=O)/C(=C/c1cccs1)NC(=O)c1ccccc1Cl` showed an inhibition of 1.61%.
`Nc1ccc(C(=O)Nc2ccc(OC(F)(F)C(F)F)c(NC(=O)c3ccc(N)cc3)c2)cc1` gave an inhibition of 20.7%.
`CCN(CC)S(=O)(=O)c1ccc(NS(=O)(=O)c2ccc(OC)c([N+](=O)[O-])c2)cc1` showed an inhibition of -6.27%.
`CCOC(=O)c1cn(CC)c2cc(N3CCN(C)CC3)c(F)cc2c1=O` gave an inhibition of -0.72%.
In the case of `CCCCCCCCCC(=O)N1CCN(c2cc3c(cc2F)c(=O)c(C(=O)O)cn3CC)CC1`, the inhibition is reported as 6.5%.
Compound `CCCCCCCCC(=O)N1CCN(c2cc3c(cc2F)c(=O)c(C(=O)O)cn3CC)CC1` has an inhibition of 62.8%.
`CCCCCCCC(=O)N1CCN(c2cc3c(cc2F)c(=O)c(C(=O)O)cn3CC)CC1` gave an inhibition of 72.9%.
In the case of `CCn1cc(C(=O)NN)c(=O)c2cc(F)c(N3CCN(C)CC3)cc21`, the inhibition is reported as -3.82%.
`O=C(O)c1cn(C2CC2)c2cc(N3CCN(S(=O)(=O)c4ccc5c(c4)OCCO5)CC3)c(F)cc2c1=O` gave an inhibition of 79.5%.
For `CCc1ccc(/C=N/NC(=O)Cc2ccc(OC)c(OC)c2)s1`, the inhibition was 9.54%.
With `COC(=O)C1=C2SC(C)C(=O)N2C(N)=C(C#N)C1c1ccc(OC)c(OC)c1` (stereo not given) the inhibition was 5.18%.
Compound `CC(=O)c1ccc(NC(=O)CCC(=O)OCC(F)(F)C(F)F)cc1` has an inhibition of -4.72%.
Compound `CC(=O)Nc1ccccc1OCc1cnc(Cl)s1` has an inhibition of 21%.
For `Cc1cc(S(=O)(=O)Nc2cc(C)c(O)c(C)c2)c(C)s1`, the inhibition was 13%.
Compound `COc1ccc(-c2cc(NCCc3ccncc3)n3ncnc3n2)cc1` has an inhibition of 24.4%.
`COc1ccc(-c2cc(NCc3ccccn3)n3ncnc3n2)cc1` gave an inhibition of 55.9%.
Compound `C[C@H](CO)N1C[C@H](C)[C@@H](CN(C)S(=O)(=O)c2ccccc2)Oc2ccc(NC(=O)C3CC3)cc2C1=O` has an inhibition of 6.81%.
`Cc1cc(Br)ccc1SCC(=O)OCC(=O)NC1CCCC1` gave an inhibition of 35.6%.
Compound `O=C(Nc1ccc(N2CCCCC2)cc1)c1cc([N+](=O)[O-])cc([N+](=O)[O-])c1` has an inhibition of 14.1%.
Compound `Cc1csc(NC(=O)c2ccc(C(=O)Nc3nc(C)cs3)cc2)n1` has an inhibition of -7.26%.
Compound `CC(=O)Nc1ccc(C(=O)NNC(=O)c2cc([N+](=O)[O-])cc([N+](=O)[O-])c2)cc1` has an inhibition of 16.3%.
Compound `Cc1csc(NC(=O)c2ccc(C)c([N+](=O)[O-])c2)n1` has an inhibition of 5.36%.
`COc1ccc(NC(=O)c2cc([N+](=O)[O-])ccc2N2CCCCC2)cc1` gave an inhibition of -7.4%.
`O=C(Nc1ccc(NC(=O)c2cccc([N+](=O)[O-])c2)cc1)c1cccc([N+](=O)[O-])c1` gave an inhibition of -7.47%.
Compound `O=C(Nc1ccc([N+](=O)[O-])cc1)c1cncc(Br)c1` has an inhibition of 13.8%.
For `COc1ccc(NC(=O)c2cc([N+](=O)[O-])ccc2N2CCCC2)cc1`, the inhibition was -2.99%.
